This note sets out measurements from PubChem BioAssay AID1259343 (VanderVen Lab, College of Veterinary Medicine, Cornell …, 2017).

Each structure is given as a SMILES string. Screen size: about 6,200 compounds; about 2,900 (47%) were called active. The set was probably picked from earlier hits. This is one part of the list. Unmarked numbers belong to inactive results. No stated cut-off is given here; in the data, active means inhibition above about 50%; inactive means the rest.

The inhibition is the change of the read-out against control, counted positive when it falls.

This experiment can be described thus: Mycobacterium tuberculosis growth inhibition, primary screen (AID 1259343). As to conditions: inhibition: at 10 µM, hits give high values; outcome: 10 uM.
Consider `O=C(Cc1cc(-c2ccc3c(c2)OCO3)on1)NCCC1=CCCCC1`, for which the inhibition was 41%.
With `Cc1ccc(-n2cc(-c3ccccc3)c3c(NCCCO)ncnc32)cc1Cl` the entry was “inactive”.
With `CNC(=O)c1ccc(N(C)Cc2ccc(Cl)s2)nc1` the figure was 18.8%; with `COc1ccc(-c2c(C)noc2-c2ccc(OC)cc2O)cc1`, 16.2%; with `CCCc1cc(=O)[nH]c(-n2nc(C)cc2NC(=O)c2cccc(C(F)(F)F)c2)n1`, 91.4% (active).
With `O=c1[nH]c2c(Cl)c(Cl)c(Cl)cc2o1` the figure was 31.7%.
As to `CCc1ccc(C(=O)NCc2cccc(C(=O)Nc3ccncc3)c2)o1`, the inhibition is 51.8% (active).
With `O=C(NN=Cc1ccccc1O)c1cc(C23CC4CC(CC(C4)C2)C3)[nH]n1` the figure was 28.4%; with `C=CCSc1nnc(NC(=O)C2CCCCC2)s1`, 91.9% (active).
With `O=C(Nc1ccc(-n2cccc2)cc1)C1=CN2CCN(Cc3cscn3)C(=O)N=C2O1` the figure was 4.33%.
`CC(C)c1cc(=O)[nH]c(-n2nc(-c3cccs3)cc2NC(=O)c2cc3ccccc3o2)n1`: the inhibition is 100% (active).
Regarding `O=C(c1ccco1)N1CCC(CCc2ccc(-c3ccccc3)cc2)CC1`, the inhibition is 81% (active).
With `CC(OC(=O)c1ccco1)C(=O)Nc1ccc(OC(F)F)c(Cl)c1` (stereo unspecified) the figure was 4.36%; with `O=[N+]([O-])c1ccc(C=NNc2ccc(Cl)cc2)o1`, -17.5%.
With `Cc1ccc(NC(=O)CCC2CCCO2)cc1Cl` (stereo unspecified) the figure was 96.2% (active); with `C=CCSc1nc2sc(C(=O)O)c(C)c2c(=O)[nH]1`, 26.3%.
Take `Cc1cc(=O)[nH]c(-n2nc(-c3cccs3)cc2NC(=O)c2cccs2)n1`: the inhibition was 98.9% (active).
With `Cc1ccc(NC2CCCN(C(=O)C3CCCCC3)C2)cc1C` (stereo unspecified) the figure was 49%.
With `Cc1cn2nc(Sc3ccc4c(c3)OCCCO4)sc2n1` the figure was 33.4%; with `c1ccc2[nH]c(CCC3CCCCC3)nc2c1`, -43.3%.
As to `C=CS(=O)(=O)Oc1ccccc1`, the inhibition is 78.9% (active).
As to `O=C1CC(NC(=O)C(F)(F)F)=NN1c1ccccc1`, the inhibition was 70.9% (active).
With `O=S(=O)(Nc1ccc(F)cc1F)c1cccc(F)c1` the figure was -36.4%; with `COC(=O)c1cc2cc(Br)ccc2oc1=O`, -45.4%; with `Cc1cccc(C)c1-c1ccc(-c2nn[nH]n2)cc1`, 70.6% (active).
With `O=C(O)c1ccc(Oc2cc(Cl)ccc2Cl)cc1` the figure was 45.5%.
As for `CCc1ccc(CNC(=O)c2cc(C)sc2C)s1`, the inhibition is 54.8% (active).
For the compound `COc1ccccc1C(=O)Nc1cc(C)nn1-c1nc(C)cc(=O)[nH]1`, the inhibition is 99.4% (active).
With `O=C(Nc1ccc(CNS(=O)(=O)c2c(Cl)cccc2Cl)cc1)C1CC1` the figure was 27.6%.
As to `CN(CC1COc2ccccc2O1)C(=O)CCl` (stereo unspecified), the inhibition was -21.8%.
With `CC(O)c1ccc(Oc2ccc(Br)cc2)cc1` (stereo unspecified) the figure was 72.8% (active).
With `CC(=O)c1ccc(C(=O)N(C)C(C)c2ccc(Cl)cc2)s1` (stereo unspecified) the figure was 25.1%.
With `Cc1ccc(OCC2CCCN(Cc3ccc(C#CCO)s3)C2)cc1` (stereo unspecified) the figure was 82.9% (active).
For the compound `Cc1cnc(C)c(N2CCN(Cc3nc(-c4ccc5c(c4)OCO5)no3)CC2)n1`, the inhibition was 92.2% (active).
Take `CC(C)c1ccc(NC(=O)c2ccc(S(N)(=O)=O)cc2)cc1`: the inhibition was 2.35%.
Regarding `Clc1cccc(Cl)c1OCCOc1cccc2cccnc12`, the inhibition is 94.7% (active).
Turning to `Cc1cc(=O)[nH]c(-n2nc(C)cc2NC(=O)c2cccc([N+](=O)[O-])c2)n1`, the inhibition was 100% (active).
On to `CCc1ccc(OCc2ccccc2C(=O)Nc2ccc3nc(C)cc(N)c3c2)cc1`, for which the inhibition is 33.8%.
As to `Fc1ccccc1CSc1ncnc2c1nnn2Cc1ccccc1F`, the inhibition is 94.8% (active).
With `CN(CC(N)=O)S(=O)(=O)c1cc2cc(Cl)ccc2s1` the figure was 90.5% (active).
With `CC12CCC(O)CC1=CCC1C2CCC2(C)C(O)C(=Cc3ccc([N+](=O)[O-])cc3)CC12` (stereo unspecified) the figure was -53.2%.
With `N#CSc1ccc(N)c(Cl)c1` the figure was 94.6% (active); with `COc1cccc(C(CN2CCN(C(=O)C=C(C)C)CC2)OCc2cccc(Cl)c2)c1` (stereo unspecified), -4.3%.
Take `Cc1ccccc1Cn1nc(-c2ccccc2)ccc1=O`: the inhibition is -7.28%.
With `CC(NCc1ccco1)c1nnc(-c2ccc(F)cc2)o1` (stereo unspecified) the figure was 25.6%; with `O=S(=O)(Nc1ccc(Cl)c(Cl)c1)c1cccs1`, 20.9%; with `COC(=O)C(C)Sc1nc2c(c(=O)n(C)c(=O)n2C)n1CCC(C)C` (stereo unspecified), 26.7%.
`Cc1cc(C(=O)NC(C)Cc2ccc(Br)cc2)on1` (stereo unspecified): the inhibition was 55.5% (active).
With `CN(C)C(=O)c1csc(-c2csc(NCC3CCC3)n2)c1` the figure was 38.9%; with `CC(C)c1ccc(-c2noc(CN(C)c3ccccc3)n2)cc1`, 63.2% (active); with `CC(C)(C)n1nc(C2CC2)cc1C(=O)NCC1Cc2ccccc2O1` (stereo unspecified), -7.17%.
With `CCCc1cc(=O)[nH]c(-n2nc(C)cc2NC(=O)c2ccc(OCC)cc2)n1` the figure was 100% (active); with `O=C(N1CCC(Cc2ccc(-c3ccccc3)cc2)CC1)C(F)(F)C(F)F`, 39.3%; with `Cc1[nH]c(=S)sc1CC(=O)Nc1cccc(OCc2ccc(F)cc2)c1`, 38.9%.
On to `CCc1cc(=O)[nH]c(-n2nc(C)cc2NC(=O)c2cccc(OC)c2OC)n1`, for which the inhibition is 102% (active).
With `COc1ccc(Oc2ccc(C(=O)N[C@H]3CCCC[C@@H]3O)cc2)cc1` the figure was 80.8% (active); with `CCC(C)(C)c1ccc(Oc2ccc(N)cc2)cc1`, 21.9%; with `CC(C)C(=O)N1CCC(NC(=O)c2cc(C3CC3)on2)CC1`, -6.02%.
Take `CC(C)C1=NOC(c2nc(C(C)c3ccccc3)no2)C1` (stereo unspecified): the inhibition was 30.4%.
With `CC1(C)[C@H]2CC[C@@H](CNC(=O)c3cc(=O)n(-c4ccccc4)[nH]3)[C@@H]1C2` the figure was 23.3%.
With `FC(F)Oc1ccc(C2=NNC(=NC3CC3)SC2)cc1` the figure was 18.9%.
With `Clc1cc2c(c(CSc3nnc(-c4ccco4)o3)c1)OCOC2` the figure was 86.3% (active); with `Clc1ccc(Cn2ncc3c(N4CCCCC4)ncnc32)cc1`, 67.1% (active); with `Nc1nc(-c2ccc(F)cc2F)cs1`, 33.6%.
Consider `CC1CCCC(C)N1CCNc1ccc2c(-c3ccc(F)cc3)noc2n1` (stereo unspecified), for which the inhibition was 47.2%.
`CN1C(=CC=NNc2nc3ccccc3s2)C(C)(C)c2ccccc21`: the inhibition is 97% (active).
With `O=C(CCl)Nc1nc(-c2ccccc2Cl)cs1` the figure was 97.7% (active).
With `Cc1cccc2c3c(ccc12)C1=C(C(=O)C3=O)C(C)CO1` (stereo unspecified) the figure was 82.3% (active); with `Cc1cccc(OCCC(=O)Nc2ccc3c(c2)oc(=O)n3C)c1C`, 15.8%; with `CC(Oc1ccc(C(N)=O)cc1)C(=O)c1ccc(Br)cc1` (stereo unspecified), 71.9% (active).
With `Cc1ccc(S(=O)(=O)c2ccc([N+](=O)[O-])o2)cc1` the figure was 102% (active); with `CC(c1cccs1)N(C)C(=O)COc1ccc(F)cc1` (stereo unspecified), 59.8% (active); with `Nc1nc(-c2ccc3c(c2)OCO3)cs1`, -28.1%.
In the case of `Cc1cc(=O)[nH]c(-n2nc(C3CC3)cc2NC(=O)c2cccc3ccccc23)n1`, the inhibition was 99.8% (active).
With `CC(C)Cc1noc(CCCNC(=O)Nc2cccc(Cl)c2)n1` the figure was 55.1% (active); with `CCOc1ccccc1OCCOc1ccccc1`, 27.6%.
With `CN(C)C(=O)C1(CNC(=O)Nc2ccc(F)c(C(F)(F)F)c2)CCCC1` the figure was 4.66%; with `CC(C(O)c1ccccc1)N(C)C(=O)c1ccccc1` (stereo unspecified), 1.34%.
For the compound `Cc1sc2ncnc(SCC(=O)c3ccc(Cl)s3)c2c1C`, the inhibition was 13.9%.
With `O=C(NCCC1CC2CCC1C2)c1ccc(N2CCOCC2)nc1` (stereo unspecified) the figure was 5.89%.
With `CCCc1cc(NC)n2ncc(-c3ccccc3)c2n1` the figure was -27.3%; with `O=C(NCCc1ccccc1)c1ccc(OC2CCN(C(=O)C3CC34CCC4)CC2)cc1` (stereo unspecified), 19.3%.
With `CCOC(=O)C1CCCN(C(=O)c2cc(-c3cccc(OC)c3)nc3cc(-c4ccccc4)nn23)C1` (stereo unspecified) the figure was 1.82%; with `Oc1ccc2ccccc2c1C=NNc1nnc(-c2ncc[nH]2)c2ccccc12`, 99% (active); with `O=C(CCl)N1CCN(Cc2ccc(Cl)s2)CC1`, -19.9%.
For `O=C(NCc1ccccc1)c1coc(Br)c1`, the inhibition is 41.6%.
With `CC(C)C(C)CNC(=O)N1CCN(c2ccc(Cl)cn2)CC1` (stereo unspecified) the figure was 63.1% (active); with `NC(=O)C1CCN(CC(=O)Nc2oc3ccccc3c(=O)c2-c2ccccc2)CC1`, 12.8%; with `Cc1nc(COC(=O)c2cc3ccccc3cc2O)oc1C`, 54.9% (active).
With `CC(C)Cn1ccnc1NC(=O)c1cccc(C(F)(F)F)c1` the figure was 52.5% (active).
With `CCCCCCSC1=C(C#N)C2(CCCCC2)C(C#N)C(=O)N1` (stereo unspecified) the figure was 4.19%.
Take `N#CC(=Cc1ccc([N+](=O)[O-])o1)C(=O)NCc1ccco1`: the inhibition was 49.5%.
With `CCOc1ccc(N2C(=O)C3N=NN(Cc4cc(C)ccc4C)C3C2=O)cc1` (stereo unspecified) the figure was 61.5% (active); with `NC(=S)N=Nc1ccc(NN=C(N)N)cc1`, 101% (active).
With `c1nc(NC2CCCCCC2)c2c3c(sc2n1)CCCC3` the figure was 94.5% (active).
With `Cc1cc(=O)[nH]c(-n2nc(C)cc2N)n1` the figure was 101% (active); with `COc1ccc(S(=O)(=O)Oc2cccc(CNCc3ccc(F)cc3)c2)cc1`, 30.6%; with `O=C(Nc1nncs1)c1ccc(C2CCCCC2)cc1`, 82.1% (active).
As to `Cc1csc(NC(=O)c2ccnc(N(C)C)c2)n1`, the inhibition is -4.65%.
With `CCOc1ccccc1C(=O)Nc1cc(C)nn1-c1nc(C)cc(=O)[nH]1` the figure was 101% (active); with `O=c1c(O)cccc2cc(O)c(O)c(O)c12`, 64.6% (active).
